Screening data from PubChem.
ALOX12 inh = blocks human arachidonate 12S-lipoxygenase | P18054 | purified 12hLO, xylenol orange hydroperoxide absorbance | Potency, µM (series often up to 108 µM), actives largely listed as inhibitors | 580,000 compounds, 1.1% hits
Target sequence (P18054 whole entry, looked up): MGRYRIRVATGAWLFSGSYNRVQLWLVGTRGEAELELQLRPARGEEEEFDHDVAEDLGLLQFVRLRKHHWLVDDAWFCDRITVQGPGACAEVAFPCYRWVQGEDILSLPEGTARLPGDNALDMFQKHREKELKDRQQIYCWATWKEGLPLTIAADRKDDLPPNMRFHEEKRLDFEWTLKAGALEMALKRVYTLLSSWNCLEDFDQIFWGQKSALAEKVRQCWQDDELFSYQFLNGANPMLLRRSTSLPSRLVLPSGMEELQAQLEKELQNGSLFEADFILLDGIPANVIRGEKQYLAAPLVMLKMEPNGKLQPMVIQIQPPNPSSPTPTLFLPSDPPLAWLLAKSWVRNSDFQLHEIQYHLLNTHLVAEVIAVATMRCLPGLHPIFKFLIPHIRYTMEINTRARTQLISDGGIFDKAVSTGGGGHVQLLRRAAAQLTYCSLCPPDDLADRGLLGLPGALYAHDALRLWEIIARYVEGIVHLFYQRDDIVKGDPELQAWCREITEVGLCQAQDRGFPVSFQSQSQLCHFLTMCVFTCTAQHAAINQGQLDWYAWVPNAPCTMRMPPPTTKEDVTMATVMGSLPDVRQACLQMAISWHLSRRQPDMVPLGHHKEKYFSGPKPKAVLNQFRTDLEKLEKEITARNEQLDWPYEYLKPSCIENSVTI
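Purified human 12hLO at 150 nM in 25 mM Hepes, 0.01% Triton X-100, pH 7.0, preincubated 15 min at room temperature with compound. Reaction started with 40 uM arachidonic acid, 30 min at room temperature. Hydroperoxide measured by Fe-xylenol orange, 573/405 nm absorbance ratio.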
PLK1 PBD block = inhibitors of human PLK1 polo-box domain binding | Plk1 PBD binding of FITC phosphopeptide, fluorescence polarization | P53350 | Potency, µM, usual class: inhibitors | 360,000 compounds, 2.8% hits; note: series mostly up to about 57 µM; nearly all actives have a fitted effect of over 65% in size
HP1b binding inh = inhibitors of HP1-beta chromodomain binding to methylated histone tails; P83916; AlphaScreen HP1-beta / biotin-H3K9me3 peptide binding; Potency, µM (titrated, usually from 114 µM), actives largely listed as inhibitors; 390,000 compounds, 0.56% hits; AID 540317; note: nearly all actives have a fitted effect of over 70% in size
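Compound inhibition of the preformed complex between 50 nM HP1-beta and 50 nM biotinylated H3K9me3 peptide was read by AlphaScreen. Buffer was PBS pH 7.4 with 0.01% Tween-20. Incubations ran 30 min at room temperature, with 10 ug/mL donor/acceptor beads.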
G9a block = blocks human histone lysine methyltransferase G9a; Q96KQ7; G9a H3K9 monomethylation, AlphaScreen, 2 h; Potency, µM (top dose mostly 102 µM), most hits filed as inhibitors; 350,000 compounds, 8.8% hits; note: nearly all actives have a fitted effect of over 75% in size
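Readings reflect AlphaScreen signal from monomethyl-H3K9 antibody detection. HMT at 20 nM; substrate b-H3K9 500 nM; cofactor SAM 20 uM; 2 h RT reaction; compounds tested as titrations in qHTS with 15 min preincubation.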
BAZ2B block = inhibitors of human BAZ2B bromodomain; AlphaScreen BAZ2B-H3K14Ac peptide displacement; Potency, µM (doses to about 114 µM), hits mostly inhibitors; 360,000 compounds, 4.4% hits; Q9UIF8; note: nearly all actives have a fitted effect of over 60% in size
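AlphaScreen displacement of biotin-H3(5-23)K14Ac peptide (50 nM final) from BAZ2B (50 nM final) in PBS pH 7.4, 0.01% Tween-20; complex preformed 30 min RT, then compounds (top 110 uM) 30 min RT, beads 20 min dark.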
JMJD2A Tudor inh = inhibitors of human JMJD2A Tudor domain. O75164. AlphaScreen JMJD2A-Tudor / H3K4me3 peptide binding. Potency, µM (titrated, usually from 114 µM), usual class: inhibitors. 390,000 compounds, 4.4% hits. AID 504339; note: nearly all actives have a fitted effect of over 50% in size
Each line names hits and unclear results; the compound was inactive in the other large screens. Sampled rows, rich in hits. Any-hit rate of the full collection: about 9%. Calls come from the whole dose curve; as a rule, active = well fitted curve in the direction sought with a large enough effect; inconclusive = small, poorly fitted or top-dose-only effect, or another doubt; inactive = no such curve, though single readings can be large; an effect the other way counts as inactive or inconclusive.

CC(=O)OCC1=C(C(=O)O)N2C(=O)C(NC(=O)C(C)Cn3nc(C)c(Cl)c3C)C2SC1 (centres undefined)	ALOX12 inh inconclusive, PLK1 PBD block inconclusive, G9a block 39.8µM, BAZ2B block 56.2µM
COc1ccccc1CNC(=O)CN1C(=O)c2ccc([N+](=O)[O-])cc2C1=O	G9a block inconclusive
C[C@@H]1CN([C@H](C)CO)C(=O)Cc2cc(NS(=O)(=O)c3ccc(F)cc3)ccc2O[C@H]1CN(C)Cc1ccc(C(=O)O)cc1	none (no result: G9a block, BAZ2B block)
S=C(NC1CCCCC1)NN1CCCCCC1	none (no result: G9a block, BAZ2B block)
CN(C)c1ccc(C2/C(=C(/O)c3ccc(Br)cc3)C(=O)C(=O)N2C)cc1 (centres undefined)	ALOX12 inh 5.62µM, G9a block 39.8µM, JMJD2A Tudor inh inconclusive
COc1cc(-c2oc3cc(O)cc(O)c3c(=O)c2O[C@@H]2O[C@H](COC3O[C@@H](C)[C@H](O)[C@@H](O)[C@H]3O)[C@@H](O)[C@H](O)[C@H]2O)ccc1O (some centres undefined)	none (no result: G9a block, BAZ2B block)
CCOC(=O)N1CCN(C(=O)CN(c2ccc(OC)cc2)S(C)(=O)=O)CC1	none
COc1cccc(C(c2c(O)nc(SC)n(C)c2=O)c2c(O)nc(SC)n(C)c2=O)c1	none (no result: G9a block)
CNc1oc(-c2ccccc2C)nc1S(=O)(=O)c1ccc(F)cc1	none (no result: PLK1 PBD block, HP1b binding inh, G9a block, BAZ2B block, JMJD2A Tudor inh)
COc1ccccc1N1CCN(CCc2n[nH]c(=S)n2-c2ccccc2)CC1	ALOX12 inh inconclusive, G9a block inconclusive, BAZ2B block 50µM, JMJD2A Tudor inh 18µM
COc1ccc(C(c2c(C)n(C)n(-c3ccccc3)c2=O)c2c(C)n(C)n(-c3ccccc3)c2=O)cc1O	none (no result: PLK1 PBD block)
CSc1nnc(C)c(/C=C/NOCc2ccc(Cl)cc2)n1	ALOX12 inh inconclusive, G9a block 13µM, BAZ2B block inconclusive, JMJD2A Tudor inh inconclusive
Cc1ccc(-n2nc3c(c2NC(=O)C(C)(C)C)CSC3)c(C)c1	HP1b binding inh inconclusive, G9a block 40µM
COc1ccc(NC(=O)NCCC(=O)N(C)Cc2ccc(Cl)c(Cl)c2)cc1	none (no result: PLK1 PBD block, HP1b binding inh, G9a block, BAZ2B block, JMJD2A Tudor inh)
O=S(=O)(Nc1nc2n(n1)C(c1ccccc1)C=C(c1ccc(Cl)cc1)N2)c1ccccc1 (centres undefined)	ALOX12 inh inconclusive, G9a block inconclusive, BAZ2B block 79µM (no result: PLK1 PBD block)
CCCCN(C)C(=O)c1nc2ccccn2c1CN1CCN(c2ccccn2)CC1	PLK1 PBD block inconclusive (no result: G9a block)
N#C/C(=C\N1CCOCC1)c1ccccc1	none
COc1ccc(Cl)cc1NC(=O)C(C)NC(c1ccccc1)c1ccccc1 (centres undefined)	G9a block 79.4µM
COc1ccc(OC)c(CN2CCC(C(=O)N3CCOCC3)CC2)c1	ALOX12 inh inconclusive, HP1b binding inh inconclusive, G9a block 10µM, BAZ2B block inconclusive, JMJD2A Tudor inh 2.24µM
CCOC(=O)Nc1ccc(C)cc1NC(=O)OCC	none
CCn1nc(NS(=O)(=O)c2ccccc2)c2cc3ccccc3nc21	PLK1 PBD block 27µM, JMJD2A Tudor inh inconclusive
O=C(CCS(=O)(=O)c1ccc(Br)cc1)NCc1ccco1	BAZ2B block 50.1µM
C=CC[C@@H](CC(=O)NCCO)C(=O)N[C@@H](COC(=O)[C@@H](CC=C)CC(=O)OC(C)(C)C)Cc1ccccc1	none (no result: G9a block, BAZ2B block)
C/C=C/c1ccc(OCCCCOc2ccccc2F)c(OC)c1	none
COc1ccccc1NC(=O)COn1nnc2ccc(S(=O)(=O)N3CCOCC3)cc21	PLK1 PBD block 18.9µM, JMJD2A Tudor inh inconclusive
COc1cccc(/C=C2/SC(=S)N(CCC(=O)N3CCOCC3)C2=O)c1	PLK1 PBD block 30µM, G9a block inconclusive, JMJD2A Tudor inh 56µM
CCOc1ccc(-n2c(CCc3ccccc3)n[nH]c2=S)cc1	ALOX12 inh inconclusive, G9a block inconclusive, JMJD2A Tudor inh 16µM
CC1=C(C(=O)Nc2ccccc2)C(c2ccccc2[N+](=O)[O-])NC(=O)N1 (centres undefined)	G9a block inconclusive
C=C(C)C(=O)NNc1ccccc1	G9a block 11.2µM
CC(=O)Nc1ccc(OCCOc2ccc(/C=C3/C(=N)N4C=CSC4=NC3=O)cc2)cc1	PLK1 PBD block 3.4µM, G9a block inconclusive
Cc1coc2c(C)c3oc(=O)c(CCC(=O)NCCc4ccccc4F)c(C)c3cc12	none (no result: PLK1 PBD block)
O=C(CNCC1CCCO1)Nc1ccc([N+](=O)[O-])cc1C(=O)Nc1ccccc1F (centres undefined)	BAZ2B block inconclusive
O=C(Nc1cccc(F)c1)c1ccc(-c2ccccc2C(F)(F)F)o1	ALOX12 inh inconclusive, G9a block 45µM (no result: PLK1 PBD block, HP1b binding inh, JMJD2A Tudor inh)
